According to PubChem BioAssay (EPA / NIEHS):
Calls of active or inactive are those of the source. The calls were made as follows: active = hit-call score of the fitted dose curve at least 0.9, where 1 is the maximum; inactive = score below 0.9.

Tests used:
[1] = ATG_DR4_LXR_CIS: Attagene CIS-FACTORIAL HepG2 Assay for human Liver X Receptor (LXR), DR4 submotif (AID 2282929); conditions: HepG2 Attagene DR4 cis-reporter, mRNA transcription; AC50: actives raise or lower the signal unless noted; outcome: actives raise or lower the signal unless noted
Method in brief: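 HepG2, transient MRTU transfection, cis-element (DR4) promoter; 24 h compound exposure; total RNA → oligo(dT) RT → PCR → 6-FAM primer extension → HpaI cut → CE. Gain/loss vs DMSO, bidirectional fit.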

[2] = target: Aryl hydrocarbon receptor (Homo sapiens) (UniProt P35869); assay: ATG_Ahr_CIS: Attagene CIS-FACTORIAL HepG2 Assay for human Aryl Hydrocarbon Receptor (Ahr) (AID 2282930); conditions: HepG2 AhR cis-factorial reporter transcription; actives raise or lower the signal
Method in brief: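 HepG2 cells transiently transfected with cis-element-driven multiplexed reporter transcription units; endogenous transcription factor activity measured as reporter mRNA 24 h after dosing. RT-PCR, 6-FAM labelling, HpaI digestion, capillary electrophoresis; bidirectional fitting versus DMSO baseline.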

[3] = ATG_AP_2_CIS: Attagene CIS-FACTORIAL HepG2 Assay for human Activator Protein 2 (AP-2) (AID 2282932); conditions: HepG2 AP-2 cis-reporter, Attagene transcription factor profiling; AC50: actives raise or lower the signal unless noted; outcome: actives raise or lower the signal unless noted
Method in brief: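 Bidirectional curve fitting against DMSO was applied to reporter mRNA signals from HepG2 cells 24 h after dosing. Cis-promoter reporter units, transiently transfected, were read by RT-PCR plus capillary electrophoresis.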

[4] = ATG_BRE_CIS: Attagene CIS-FACTORIAL HepG2 Assay for human Bone Morphogenetic Protein (BMP) Response Element (BRE) (AID 2282933); conditions: HepG2 BMP response element reporter, Attagene transcription factor profiling; actives raise or lower the signal
Method in brief: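 HepG2 cells transiently transfected with multiplexed cis-element reporter units were dosed with chemical for 24 h. Reporter mRNA was measured by RT-PCR with fluorescent labelling, HpaI digestion and capillary electrophoresis; bidirectional fitting relative to DMSO.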

[5] = target: Transcription factor E2F1 (Homo sapiens) (UniProt Q01094); assay: ATG_E2F_CIS: Attagene CIS-FACTORIAL HepG2 Assay for human E2F Transcription Factor 1 (AID 2282935); conditions: HepG2 Attagene cis-reporter, E2F reporter RNA transcripts; actives raise or lower the signal
Method in brief: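 Multiplexed cis-reporter assay: HepG2, transient transfection, 24 h dosing, mRNA quantitation by labeled RT-PCR and CE.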

[6] = ATG_E_Box_CIS: Attagene CIS-FACTORIAL HepG2 Assay for human Enhancer Box (E-box) (AID 2282936); conditions: HepG2 E-box cis-reporter transcription, actives raise or lower the signal
Method in brief: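 Multiplexed CIS reporter system in transiently transfected HepG2 cells measures native transcription factor activity. Reporter RNA after 24 h exposure is profiled by RT-PCR-capillary electrophoresis.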

[7] = ATG_M_61_CIS: Attagene CIS-FACTORIAL HepG2 Assay for M61 Transcription Factor (Internal Marker) (AID 2282937); conditions: HepG2 Attagene CIS-FACTORIAL M61 internal marker reporter; actives raise or lower the signal
Method in brief: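 Human liver HepG2, transient MRTU transfection (cis promoter elements), 24 h compound. Total RNA → oligo(dT) RT → PCR → FAM label → HpaI → CE. Internal background marker; bidirectional fitting, DMSO = baseline.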

[8] = ATG_EGR_CIS: Attagene CIS-FACTORIAL HepG2 Assay for human Early Growth Response 1 (EGR1) (AID 2282938); conditions: HepG2 Attagene CIS-FACTORIAL EGR reporter mRNA; actives raise or lower the signal
Method in brief: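 Transient transfection of human HepG2 with multiple cis-regulated reporter units, chemical exposure 24 h, total RNA isolated. Reverse transcription, PCR, fluorescent labelling and capillary electrophoresis quantify reporter transcripts; activity fitted bidirectionally against DMSO.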

[9] = ATG_M_19_CIS: Attagene CIS-FACTORIAL HepG2 Assay for M19 Transcription Factor (Internal Marker) (AID 2282939); conditions: HepG2 Attagene CIS-FACTORIAL M19 internal marker reporter; actives raise or lower the signal
Method in brief: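 HepG2 cells transiently transfected with cis-regulated multiple reporter transcription units were dosed for 24 h; reporter mRNA was quantified by RT-PCR, 6-FAM primer-extension labelling, HpaI digestion and capillary electrophoresis, with bidirectional fitting against DMSO baseline.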

[10] = ATG_Ets_CIS: Attagene CIS-FACTORIAL HepG2 Assay for human Erythroblast Transformation Specific (ETS) (AID 2282941); conditions: HepG2 ETS cis-reporter transcription; AC50: actives raise or lower the signal unless noted; outcome: actives raise or lower the signal unless noted
Method in brief: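 After transient cis-reporter transfection, HepG2 cells receive test chemical for 24 h. Reporter mRNA levels, measured by RT-PCR and capillary electrophoresis fluorescence, are analysed bidirectionally relative to the DMSO baseline.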

[11] = target: Hepatocyte nuclear factor 3-beta (Homo sapiens) (UniProt Q9Y261); assay: ATG_FoxA2_CIS: Attagene CIS-FACTORIAL HepG2 Assay for human Forkhead box A2 (FOXA2) (AID 2282942); conditions: HepG2 cis-reporter transcription factor activity, 24 h; actives raise or lower the signal
Method in brief: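 Transient MRTU transfection of HepG2 liver cells; 24 h treatment; total RNA → oligo(dT) RT → PCR → FAM primer extension → HpaI cut → CE. Bidirectional fit vs DMSO.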

[12] = ATG_GATA_CIS: Attagene CIS-FACTORIAL HepG2 Assay for human GATA Binding Protein (AID 2282944); conditions: HepG2 GATA cis-element reporter, Attagene multiplex mRNA; actives raise or lower the signal
Method in brief: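 HepG2 cells transiently transfected with multiplexed cis-element reporter units reflecting endogenous transcription factor activity; reporter mRNA measured after 24 h dosing by RT-PCR, 6-FAM labeling, HpaI digestion and capillary electrophoresis. Bidirectional fitting versus DMSO baseline.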

[13] = ATG_GLI_CIS: Attagene CIS-FACTORIAL HepG2 Assay for human Zinc Finger Protein GLI1 (AID 2282945); conditions: HepG2, Attagene cis-factorial reporter mRNA, GLI element; actives raise or lower the signal
Method in brief: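 HepG2 cells transiently transfected with cis-promoter multiplexed reporter units report endogenous transcription factor activity. After 24 h chemical exposure, reporter mRNA was quantified by RT-PCR, 6-FAM labelling, HpaI digestion and capillary electrophoresis, with bidirectional fitting against DMSO.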

[14] = ATG_GRE_CIS: Attagene CIS-FACTORIAL HepG2 Assay for human Glucocorticoid Response Elements (GRE) (AID 2282947); conditions: HepG2 GRE cis-reporter, Attagene multiplex mRNA; AC50: actives raise or lower the signal unless noted; outcome: actives raise or lower the signal unless noted
Method in brief: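 Following 24 h chemical exposure of transiently transfected HepG2 cells, total RNA was reverse-transcribed and reporter cDNA amplified, fluorescently labelled and sized by capillary electrophoresis. Signal gain or loss was fitted relative to DMSO vehicle.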

[15] = ATG_AP_1_CIS: Attagene CIS-FACTORIAL HepG2 Assay for human Activator Protein 1 (AP-1) (AID 2282931); conditions: HepG2 Attagene cis-factorial AP-1 reporter mRNA; actives raise or lower the signal
Method in brief: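 Transient MRTU transfection of HepG2 → 24 h chemical treatment → RNA isolation, RT-PCR, 6-FAM labelling, HpaI digest → capillary electrophoresis. Fit: bidirectional, DMSO negative control.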

[16] = target: Retinoic acid receptor alpha (Homo sapiens) (UniProt P10276); assay: ATG_DR5_RAR_CIS: Attagene CIS-FACTORIAL HepG2 Assay for human Retinoic Acid Receptor Alpha (RARE), DR5 submotif (AID 2282934); conditions: HepG2 Attagene cis-factorial RARE DR5 reporter, mRNA; actives raise or lower the signal
Method in brief: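 HepG2 cells transiently transfected with multiplexed reporter units under cis (DR5 RARE) promoters, so endogenous transcription factor activity is measured. After 24 h compound exposure, reporter mRNA is quantified by RT-PCR with fluorescent labelling and capillary electrophoresis; bidirectional fitting versus DMSO.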

[17] = ATG_ERE_CIS: Attagene CIS-FACTORIAL HepG2 Assay for Estrogen Response Element (ERE) (AID 2282940); conditions: HepG2 ERE cis-reporter, Attagene RNA transcript; actives raise or lower the signal
Method in brief: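 HepG2 cells transiently transfected with cis-promoter-driven multiplexed reporter transcription units report endogenous TF activity. After 24 h compound exposure, reporter mRNA is quantified by RT-PCR with capillary electrophoresis fluorescence; bidirectional fitting versus DMSO baseline.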

[18] = ATG_FoxO_CIS: Attagene CIS-FACTORIAL HepG2 Assay for human Forkhead box O (FoxO) (AID 2282943); conditions: HepG2 Attagene cis-reporter, FoxO element, mRNA; actives raise or lower the signal
Method in brief: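 HepG2 cells transiently transfected with cis-promoter-driven multiple reporter transcription units; 24 h after chemical dosing, reporter mRNA quantified by RT-PCR, fluorescent primer extension, HpaI digestion and capillary electrophoresis. Bidirectional fitting versus DMSO baseline.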

[19] = target: Bile acid receptor (Homo sapiens) (UniProt Q96RI1); assay: ATG_IR1_CIS: Attagene CIS-FACTORIAL HepG2 Assay for human Nuclear Receptor Subfamily 1 Group H Member 4 (NR1H4), IR1 submotif (AID 2282946); conditions: IR1 reporter transcription, actives raise or lower the signal
Method in brief: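 Transient MRTU transfection, HepG2; 24 h dosing; RNA → RT-PCR → 6-FAM primer extension → HpaI digest → capillary electrophoresis fluorescence. Gain/loss of signal fitted relative to DMSO.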

[20] = ATG_ISRE_CIS: Attagene CIS-FACTORIAL HepG2 Assay for human Interferon Regulatory Factor 1 (IRF1) binding to an Interferon-Stimulated Response Element (ISRE) (AID 2282948); conditions: HepG2 ISRE cis-reporter (Attagene), mRNA transcription readout; actives raise or lower the signal
Method in brief: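 Quantitation relies on labelled RT-PCR fragments separated by capillary electrophoresis. Human HepG2 cells bearing cis-promoter reporter constructs were treated 24 h; DMSO served as baseline for bidirectional fitting.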

Measured: AC50

Chain of Retinoic acid receptor alpha (Homo sapiens) (P10276 whole entry, looked up): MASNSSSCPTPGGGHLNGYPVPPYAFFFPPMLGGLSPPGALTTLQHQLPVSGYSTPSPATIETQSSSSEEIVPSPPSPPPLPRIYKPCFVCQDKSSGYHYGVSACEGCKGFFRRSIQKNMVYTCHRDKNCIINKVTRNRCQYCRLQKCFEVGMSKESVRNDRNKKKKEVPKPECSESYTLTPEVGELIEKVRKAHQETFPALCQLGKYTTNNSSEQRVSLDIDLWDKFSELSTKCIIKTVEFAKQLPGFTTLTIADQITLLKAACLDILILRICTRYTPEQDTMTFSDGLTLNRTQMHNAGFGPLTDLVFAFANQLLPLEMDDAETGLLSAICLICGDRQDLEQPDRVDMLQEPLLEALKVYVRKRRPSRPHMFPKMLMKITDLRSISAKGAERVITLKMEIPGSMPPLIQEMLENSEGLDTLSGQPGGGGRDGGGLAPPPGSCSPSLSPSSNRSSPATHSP
Chain of Bile acid receptor (Homo sapiens) (Q96RI1 whole entry, looked up): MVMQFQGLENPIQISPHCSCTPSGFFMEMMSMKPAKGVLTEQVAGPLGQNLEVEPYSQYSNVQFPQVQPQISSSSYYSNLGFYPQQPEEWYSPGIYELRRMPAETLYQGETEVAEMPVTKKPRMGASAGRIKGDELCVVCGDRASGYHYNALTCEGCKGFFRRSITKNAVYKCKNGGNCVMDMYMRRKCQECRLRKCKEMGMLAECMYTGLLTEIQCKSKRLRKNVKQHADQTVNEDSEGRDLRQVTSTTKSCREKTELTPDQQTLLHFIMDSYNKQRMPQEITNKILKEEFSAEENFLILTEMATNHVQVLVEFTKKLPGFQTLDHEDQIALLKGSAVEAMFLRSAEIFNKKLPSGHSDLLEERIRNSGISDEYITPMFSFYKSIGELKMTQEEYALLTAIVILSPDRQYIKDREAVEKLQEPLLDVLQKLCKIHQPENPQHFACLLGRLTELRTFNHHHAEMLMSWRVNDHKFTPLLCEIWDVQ
Chain of Hepatocyte nuclear factor 3-beta (Homo sapiens) (Q9Y261 whole entry, looked up): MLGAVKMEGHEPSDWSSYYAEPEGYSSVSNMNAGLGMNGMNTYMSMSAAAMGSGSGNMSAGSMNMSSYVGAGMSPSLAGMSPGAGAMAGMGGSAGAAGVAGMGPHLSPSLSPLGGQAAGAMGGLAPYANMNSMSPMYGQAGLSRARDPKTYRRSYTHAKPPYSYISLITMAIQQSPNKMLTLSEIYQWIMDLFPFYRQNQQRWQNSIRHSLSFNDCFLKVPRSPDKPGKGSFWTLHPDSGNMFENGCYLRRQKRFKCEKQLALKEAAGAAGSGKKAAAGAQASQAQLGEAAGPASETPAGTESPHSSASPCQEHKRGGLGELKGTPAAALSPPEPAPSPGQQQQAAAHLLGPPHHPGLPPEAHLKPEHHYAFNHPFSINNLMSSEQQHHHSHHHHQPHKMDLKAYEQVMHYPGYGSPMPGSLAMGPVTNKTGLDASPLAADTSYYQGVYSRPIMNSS
Chain of Aryl hydrocarbon receptor (Homo sapiens) (P35869 whole entry, looked up): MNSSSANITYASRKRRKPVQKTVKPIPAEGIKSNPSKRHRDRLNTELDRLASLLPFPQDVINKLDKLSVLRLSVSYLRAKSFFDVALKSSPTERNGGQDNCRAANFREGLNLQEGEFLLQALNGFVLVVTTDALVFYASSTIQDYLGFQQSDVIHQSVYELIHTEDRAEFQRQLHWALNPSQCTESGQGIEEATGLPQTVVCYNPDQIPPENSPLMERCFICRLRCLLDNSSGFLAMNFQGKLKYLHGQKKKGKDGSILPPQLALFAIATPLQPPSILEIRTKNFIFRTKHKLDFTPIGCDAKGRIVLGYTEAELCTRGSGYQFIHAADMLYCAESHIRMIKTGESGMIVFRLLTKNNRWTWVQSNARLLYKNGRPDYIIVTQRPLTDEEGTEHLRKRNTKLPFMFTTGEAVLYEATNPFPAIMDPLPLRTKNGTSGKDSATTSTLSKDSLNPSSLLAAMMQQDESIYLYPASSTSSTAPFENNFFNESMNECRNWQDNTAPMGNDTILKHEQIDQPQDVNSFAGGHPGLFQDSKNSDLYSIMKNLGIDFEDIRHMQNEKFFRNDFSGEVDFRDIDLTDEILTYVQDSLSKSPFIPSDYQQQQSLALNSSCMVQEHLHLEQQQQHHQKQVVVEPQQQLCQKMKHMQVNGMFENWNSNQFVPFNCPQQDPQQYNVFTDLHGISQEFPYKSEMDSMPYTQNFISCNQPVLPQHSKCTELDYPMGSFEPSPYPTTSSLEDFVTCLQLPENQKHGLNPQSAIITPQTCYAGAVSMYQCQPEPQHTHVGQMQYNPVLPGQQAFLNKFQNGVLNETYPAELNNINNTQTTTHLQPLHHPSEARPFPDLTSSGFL
Chain of Transcription factor E2F1 (Homo sapiens) (Q01094 whole entry, looked up): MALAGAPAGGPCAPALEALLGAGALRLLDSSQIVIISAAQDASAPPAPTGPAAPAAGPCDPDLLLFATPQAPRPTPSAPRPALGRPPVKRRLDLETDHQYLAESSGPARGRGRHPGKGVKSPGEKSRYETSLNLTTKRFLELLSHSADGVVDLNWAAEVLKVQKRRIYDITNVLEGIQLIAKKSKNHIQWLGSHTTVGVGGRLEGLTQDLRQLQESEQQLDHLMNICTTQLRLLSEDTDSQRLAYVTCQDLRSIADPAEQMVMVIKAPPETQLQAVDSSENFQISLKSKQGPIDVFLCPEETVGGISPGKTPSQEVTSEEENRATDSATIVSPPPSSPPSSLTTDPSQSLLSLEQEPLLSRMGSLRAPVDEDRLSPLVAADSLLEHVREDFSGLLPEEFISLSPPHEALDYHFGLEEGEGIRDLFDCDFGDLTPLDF

O=C(CCCN1CCC(O)(c2ccc(Cl)cc2)CC1)c1ccc(F)cc1
active: [6] 22 µM | [8] 33.4 µM | [12] 52.8 µM | [14] 52 µM
not listed: [15] | [16] | [17] | [18] | [19] | [20]
inactive: all other assays above

C/C=C/C(=O)C1=C(C)CCCC1(C)C
active: [1] 24.6 µM | [2] 72.2 µM | [15] 27.6 µM | [4] 27.3 µM | [18] 138 µM | [19] 43.9 µM
not listed: [3] | [8] | [10] | [13] | [20]
inactive: all other assays above

C=CC(=O)OCCN(CC)CC
active: [1] 26.6 µM | [15] 178 µM | [6] 37 µM | [8] 54.4 µM | [20] 44.3 µM
not listed: [2]
inactive: all other assays above

CCC1CO1 (centres undefined)
not listed: [8] | [15] | [17] | [18]
inactive: all other assays above

CS(=O)(=O)c1ccc([C@@H](CC2CCCC2)C(=O)Nc2cnccn2)cc1Cl
active: [1] 29.1 µM | [2] 68.4 µM | [4] 127 µM | [8] 50.6 µM | [18] 152 µM | [20] 30.2 µM
not listed: [10] | [13] | [15] | [17] | [19]
inactive: all other assays above

O=C(F)C(F)(F)C(F)(F)C(F)(F)C(F)F
not listed: [3] | [8] | [10]
inactive: all other assays above

C=COC(=O)C(C)(C)CCCCCC
active: [17] 100 µM
not listed: [3] | [15]
inactive: all other assays above
